Screening data from PubChem.
PLK1 PBD block = blocks phosphopeptide binding to human PLK1 polo-box domain; P53350; Plk1 PBD binding of FITC phosphopeptide, fluorescence polarization; Potency, µM, for the others: max response, negative = inhibition, usual class: inhibitors; 360,000 compounds, 2.8% hits; AID 720504; also: potency is read from the fitted curve at half-maximal effect; series mostly up to about 57 µM; % is scaled to controls: 0 for no effect and ±100 for the full control effect; nearly all actives have a fitted effect of over 65% in size
PI5P4K alpha inh = PI5P4K alpha (human) kinase inhibition | P48426 | PI5P4Kalpha enzyme, ADP-Glo luminescence, 60 min; hits give low values | max response, % | 330,000 compounds, 1.2% hits | AID 652105; active = max response of -50% or lower; inconclusive = between -30% and -50%; inactive = -30% or higher; also: value at the top dose of about 77 µM; % is scaled to controls: 0 for no effect and ±100 for the full control effect
Target sequence (P48426 whole entry, looked up): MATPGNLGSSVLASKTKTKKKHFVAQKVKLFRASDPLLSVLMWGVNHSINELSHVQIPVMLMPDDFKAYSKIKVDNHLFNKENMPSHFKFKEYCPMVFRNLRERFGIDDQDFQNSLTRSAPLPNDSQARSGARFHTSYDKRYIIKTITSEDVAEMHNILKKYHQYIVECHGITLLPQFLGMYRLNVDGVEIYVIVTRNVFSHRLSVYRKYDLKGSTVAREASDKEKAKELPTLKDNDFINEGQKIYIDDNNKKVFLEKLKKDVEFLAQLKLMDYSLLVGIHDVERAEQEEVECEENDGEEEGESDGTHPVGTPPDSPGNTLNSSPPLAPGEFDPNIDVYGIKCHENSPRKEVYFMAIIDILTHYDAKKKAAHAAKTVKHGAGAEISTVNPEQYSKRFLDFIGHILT
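Enzyme plus substrate dispensed, test compounds pinned in, then ATP (5 microM final) added. After 60 min at RT, ADP-Glo reagent 1 for 45 min and reagent 2 for 30 min preceded luminescence imaging.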
JMJD2A Tudor = JMJD2A Tudor domain (human) inhibition; O75164; AlphaScreen JMJD2A-Tudor / H3K4me3 peptide binding; Potency, µM (series often up to 114 µM), for the others: at the top dose activity change, negative = inhibition, most hits filed as inhibitors; 390,000 compounds, 4.4% hits; AID 504339; also: potency is read from the fitted curve at half-maximal effect; % is scaled to controls: 0 for no effect and ±100 for the full control effect; nearly all actives have a fitted effect of over 50% in size
BAZ2B block = inhibitors of human BAZ2B bromodomain; Potency, µM (doses to about 114 µM), for the others: top-dose activity change, negative = inhibition, hits mostly inhibitors; Q9UIF8; AlphaScreen BAZ2B-H3K14Ac peptide displacement; AID 504333; 360,000 compounds, 4.4% hits; also: potency is read from the fitted curve at half-maximal effect; % is scaled to controls: 0 for no effect and ±100 for the full control effect; nearly all actives have a fitted effect of over 60% in size
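AlphaScreen luminescence quantifies BAZ2B engagement of H3K14Ac peptide; the protein and biotinylated peptide are both at 50 nM final, buffer PBS pH 7.4 with 0.01% Tween-20, all steps at room temperature.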
HP1b chromo inh = HP1-beta chromodomain-methylated histone interaction inhibition; P83916; AlphaScreen HP1-beta / biotin-H3K9me3 peptide binding; Potency, µM (titrated, usually from 114 µM), for the others: at the highest dose activity change, negative = inhibition, most hits filed as inhibitors; 390,000 compounds, 0.56% hits; also: potency is read from the fitted curve at half-maximal effect; nearly all actives have a fitted effect of over 70% in size
Target sequence (P83916 whole entry, looked up): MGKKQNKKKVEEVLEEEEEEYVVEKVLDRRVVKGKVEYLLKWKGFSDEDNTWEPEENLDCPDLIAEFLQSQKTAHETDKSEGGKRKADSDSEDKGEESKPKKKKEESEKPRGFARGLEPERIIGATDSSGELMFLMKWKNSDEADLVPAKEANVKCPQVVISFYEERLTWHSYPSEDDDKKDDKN
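HP1-beta protein (50 nM final) preincubated 30 min at room temperature with biotinylated H3(1-18)K9me3 peptide (50 nM) in PBS pH 7.4, 0.01% Tween-20, then compound added for 30 min. AlphaScreen streptavidin donor/nickel chelate acceptor beads (10 ug/mL final), 30 min dark, luminescence read.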
GCN5L2 inh = blocks human GCN5L2 histone acetyltransferase; AID 504327; 390,000 compounds, 0.21% hits; Potency, µM (titrated, usually from 58.9 µM), for inactives: at the top dose activity change, negative = inhibition, usual class: inhibitors; GCN5L2 HAT assay, ThioGlo1 CoA-SH fluorescence; also: potency is read from the fitted curve at half-maximal effect; % is scaled to controls: 0 for no effect and ±100 for the full control effect
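qHTS, 1536-well. 20nM enzyme, pH 7.5 HEPES/EDTA/Tween-20 buffer; 15 min compound preinc., RT. Start: 75uM H3(1-25), 70uM AcCoA, 50uM ThioGlo1. Read Ex340/Em540 at t=0 (autofluorescence flag) and t=20 min.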
Numbers without * were called inactive; ? = inconclusive; . = no result shown; [ ] = dose if it differs, or a comment. Sampled rows, rich in hits. Any-hit rate of the full collection: about 7%. Unless noted, calls follow the shape of the dose curve; as a rule, active = well fitted curve in the direction sought with a large enough effect; inconclusive = small, poorly fitted or top-dose-only effect, or another doubt; inactive = no such curve, though single readings can be large; an effect the other way counts as inactive or inconclusive.

SMILES	PLK1 PBD block	PI5P4K alpha inh	JMJD2A Tudor	BAZ2B block	HP1b chromo inh	GCN5L2 inh
O=C(N=Nc1c(O)[nH]c2ccc(Br)cc12)c1ccco1	-16%	-10	.	.	.	.
Cc1ccc(-c2nn(-c3ccccc3)cc2C=C2SC(=S)N(CCS(=O)(=O)O)C2=O)cc1	11µM*	-89*	.	.	.	.
O=C1CCC/C1=C/Nc1cccc(F)c1	19µM*	-14	50µM*	-21%	-11%	-6%
CN(C)C(=O)CSc1nc2cc(S(=O)(=O)N3CCOCC3)ccc2o1	21µM*	-11	-11%	.	-24%	-7%
COc1ccc(C2CC(=O)C(C3NCCc4ccccc43)=C(O)C2n2cncn2)cc1 (stereo not drawn)	-5%	1	-1%	13%	25%	0%
S=c1[nH]nc(-c2ccco2)n1-c1ccc(Cl)cc1	-19%	-22	32µM*	-15%	-8%	1%
O=C1c2ccccc2C(=O)c2c([N+](=O)[O-])ccc(O)c21	-12%	?	?	?	-11%	-2%
Cc1ccc(NS(=O)(=O)c2ccc3[nH]c4c(c3c2)CCCCCC4)cc1	.	.	?	40µM*	-5%[57 µM]	-11%
Cc1cccc(Nc2nc(N)c([N+](=O)[O-])c(N3CC(C)CC(C)C3)n2)c1 (stereo not drawn)	3%	12	?	?	?	-12%
Cc1ccc(C(=O)Nc2ccc3c4c(cccc24)CC3)cc1[N+](=O)[O-]	-3%	0	-6%	-6%	16%	-2%
CCN(c1ccccc1)S(=O)(=O)c1csc(C(N)=O)c1	27µM*	-5	?	-9%	-2%	-5%
Cn1c(-c2ccccc2)cnc1NCc1cc(Cl)ccc1O	-5%	-4	35µM*	56µM*	?	-2%
Cc1ccc(S(=O)(=O)C(CNC(=O)COc2ccc(Cl)cc2)c2ccco2)cc1 (stereo not drawn)	.	.	-21%	-15%	-7%	0%
CC(=O)N1CCC2(CCCN(c3ccncc3)C2)CC1	.	.	.	.	.	-3%
O=C(CNc1ccc2c(c1)OCO2)N/N=C\c1ccccc1Cl	-10%	-19	?	50µM*	?	-5%
Cc1occc1C(=O)NCc1ccc2c(c1)OCO2	-14%	-16	-29%	-5%	6%	-2%
CC1CCc2sc(C(=O)NNC(=S)NC3CC3)cc2C1 (stereo not drawn)	-8%	10	-9%	-4%	51%	-37%
Cc1oc(-c2ccc(F)cc2)nc1CN(Cc1ccccn1)CC1CCCO1 (stereo not drawn)	30µM*	-21	20µM*	-14%	?	-2%
COc1ccc(OCCNc2cc(N3CCOCC3)ccc2[N+](=O)[O-])cc1	-27%	1	79µM*	?	-21%	-5%
Cc1ccc(NCc2nnc(SCC(=O)Nc3ccccc3)n2CC2CCCO2)c(C)c1 (stereo not drawn)	-23%	0	56µM*	?	-19%	-11%
CN(C)C(CNC(=O)c1cc(S(=O)(=O)N(C)c2ccc(F)cc2)ccc1Cl)c1ccco1 (stereo not drawn)	2%	1	-15%	-19%	12%	-1%
O=C(NN1S(=O)(=O)c2ccccc2S1(=O)=O)c1ccc(Br)cc1	-27%	-2	-12%	50µM*	65%	-3%
COc1ccc(CCN(C)C(=O)C2CC(=O)N(Cc3ccc(C)cc3)C2)cc1OC (stereo not drawn)	-9%	3	-3%	4%	26%	-3%
COc1ccc(N2CCN(C(=O)c3cc4c(=O)oc5ccc(C)cc5c4s3)CC2)cc1	.	.	-8%	-4%	29%	2%
COc1ccc2c(c1)CCCC(Br)C2=O (stereo not drawn)	11µM*	-19	50µM*	.	?	.
SMILES	PLK1 PBD block	PI5P4K alpha inh	JMJD2A Tudor	BAZ2B block	HP1b chromo inh	GCN5L2 inh
O=C(NC(=S)Nc1ccccc1N1CCCC1)c1ccc([N+](=O)[O-])cc1	-14%	4	25µM*	11µM*	22µM*	-8%
Cc1ccc(-n2c(SCCN)nnc2-c2cccc(C)c2)cc1	-21%	-7	-16%[11.4 µM]	79µM*	43%	2%
O=C1C2CCCN2C(=O)N1CCCN1CCN(c2cccc(Cl)c2)CC1 (stereo not drawn)	-4%	3	-13%	1%	32%	-1%
Cc1n[nH]c(C)c1NC(=O)CN1CCN(S(=O)(=O)c2ccc(C(F)(F)F)cc2)CC1	-6%	8	4.5µM*	.	?	.
O=C(Cc1ccc(NC(=O)C2CCN(C(=O)c3ccccc3)CC2)cc1)Nc1cccc(C(=O)N2CCCC2)c1	-3%	1	3%	.	42%	.
Cc1cc(/C=C2/C(=N)N3C(c4ccccc4)=CSC3=NC2=O)c(C)n1-c1ccc(Cl)cc1	-2%	1	-10%	.	13%	.
CC1=CC2=NC(=O)CC(C)(C(=O)N(CC(=O)NC3CCCC3)c3ccccc3F)N2C=C1 (stereo not drawn)	18%	1	-14%	6%	21%[57 µM]	-3%
CN(Cc1ccccc1)C(=O)c1ccc(CSc2nc3cccnc3n2Cc2ccccc2F)cc1	.	.	5µM*	25µM*	?	-4%
CC1CCCCC1Nc1ncnc2sccc12 (stereo not drawn)	-11%	5	1%	10%	20%	-4%
Cc1cc(C)cc(NC(=O)C(=O)NCCCN2CCCC2=O)c1	3%	0	-18%	-5%	15%	-4%
C=CCn1c(C)csc1=Nc1ccc(C(C)=O)cc1	-14%	-7	-5%[11.4 µM]	45µM*	-3%	-2%
Cc1noc(C)c1-c1ccc(C(=O)NC2CCCCC2)c2occc12	-5%	-1	.	.	.	.
CCOC(=O)c1cccnc1	.	.	.	.	.	-9%
CN1C(=O)N(C)c2ccc(Br)c3cccc1c23	30µM*	-3	45µM*	7%	29%	-3%
COc1ccc(NC(=O)C(Cc2ccccc2)NS(=O)(=O)c2ccc(Br)s2)cc1OC (stereo not drawn)	.	.	-19%	-18%	24%	-6%
Cc1cn([C@H]2C[C@H](O)[C@@H](CCC(=O)NCc3ccc(N(C)C)cc3)O2)c(=O)[nH]c1=O	-8%	-3	.	.	.	.
CCC(=O)c1ccc2c(c1)N(CCCN(C)C)c1ccccc1S2	-15%	-10	-32%	.	5%	-10%
Cc1cc(C)c2cc(C#N)c(SCC(=O)Nc3ccc4c(c3)OCO4)nc2c1	-10%	8	-6%[11.4 µM]	-15%	54%	-6%
Cc1ccc(NC(=O)N2CCCC2C(=O)Nc2c(C)cc(C)cc2C)cc1 (stereo not drawn)	3%	0	-4%	-4%	7%	-9%
CCOC(=O)c1[nH]c2c(c1C)C(=O)CC(c1ccco1)C2 (stereo not drawn)	-25%	-68*	56µM*	45µM*	-15%	-18%
